A number with no mark means an inactive call. Active and inactive are the calls of the source.

The record followed here is PubChem BioAssay.
Note: test concentration not given here.

A short description of the first test: fission yeast growth modulation, primary screen, strain 972, OD600, 24 h, no modulator (AID 1090).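 Note: basal condition with compound alone and no growth modifier present.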 The following applies: S. pombe 972 growth, higher = more signal, called active from +8 up or from −8 down.
Regarding `CN(C)CCCNC(=O)[C@@]1(c2ccc([N+](=O)[O-])cc2)CC(=O)N(CC23CC4CC(CC(C4)C2)C3)[C@@H]1c1ccc(CO)cc1`, the z-score was -20.2 (active).
The same measure, in the same setting: as for `CCOC(=O)C[C@H]1[C@H](OC(=O)c2ccc(-c3ccccc3)cc2)[C@@H](NC(=O)c2ccc3ccccc3n2)c2cc(OCCCO)ccc2N1C(=O)c1ccccc1`, the figure is 0.33; as for `CCOC(=O)C1=CC[C@@H](c2ccccc2)N(S(=O)(=O)c2ccc(C)cc2)C1`, 1.09.
`CCOC(=O)[C@H]1C/C=C/C[C@H](C(=O)OCC)C(=O)O[C@H]2[C@@H](OC)O[C@H](CO)[C@@H](OC(=O)Nc3ccc(OC)cc3)[C@@H]2OC1=O`: the z-score is -0.0368.
The same measure, in the same setting: as for `COC(=O)[C@H](Cc1ccccc1)N1CC(/C=C/C2CC2)=C[C@@H]1[C@@H](O)Cc1ccccc1`, the figure is -3.04; as for `Cc1ccc(F)cc1S(=O)(=O)N[C@@H]1CCN(Cc2ccc(Oc3ccccc3)cc2)C1`, -21.4 (active).
Still for that read-out and setting: the value for `COCCOC(=O)N1C(=O)[C@@]2(c3cc(C#Cc4ccc(OC)cc4)ccc31)[C@H](C(=O)NC[C@H](O)c1ccccc1)[C@H]1C(=O)O[C@H](c3ccccc3)[C@H](c3ccccc3)N1[C@@H]2c1ccc(O)cc1` was 1.06.
The same measure, in the same setting: as for `CN(C)CCCNC(=O)[C@@H]1c2ccccc2C(=O)N(CC23CC4CC(CC(C4)C2)C3)[C@H]1c1ccc(CO)cc1`, the figure is -7.98; as for `CCOC(=O)[C@@H]1[C@@H]2C(=O)N(CC)C(=O)[C@@H]2C[C@@H]1Sc1ccccc1`, 0.792; as for `CC(C)C(=C=CC[C@@H](O)c1ccccc1OCCO)C[C@@H](O)COCc1ccccc1`, -20.5 (active).

A further test in a line: S. cerevisiae growth modulation with rapamycin, primary screen, strain BY4716, OD600, 96 h (AID 1091). The following applies: higher = more signal, called active from +8 up or from −8 down.
Consider `CC(C)C(O)C1C=CC2C(=O)N(C)C(=O)C2N1Nc1ccccc1` (configuration not stated), for which the z-score was 0.204.
As for `Cc1c(NC(=O)/C(C#N)=C/C=C/c2ccc(N(C)C)cc2)c(=O)n(-c2ccccc2)n1C`, the z-score was -0.299.
The same measure, in the same setting: as for `COc1cc(CO)cc(I)c1O[C@H]1C=C(C(=O)NCCO)C[C@@H](N(Cc2ccc(F)cc2)C(=O)C2CCCO2)[C@@H]1O` (some centres not stated), the figure is -0.188; as for `O=C1C[C@@](C(=O)NCC(F)(F)F)(c2ccc([N+](=O)[O-])cc2)[C@@H](c2ccc(CO)cc2)N1C1CCCCC1`, -0.917; as for `COC(=O)Cn1c(C(=O)N2CCCC2)cc2c1C[C@H]1CN(C(=O)c3ccccc3)[C@@](Cc3ccc(F)cc3)(C(=O)OC)[C@@H]21`, -1.24.
Same read-out and setting: as for `O=C(CS)NCCCCCCNC(=O)[C@H]1C[C@H]2C(=O)N[C@@H](Cc3ccccc3)C(=O)N2[C@H]1c1cccc(OCCO)c1`, the figure is 1.15; as for `COc1cc2c(cc1OC)CN(C(=O)[C@H]1[C@@H]3C(=O)O[C@@H](c4ccccc4)[C@@H](c4ccccc4)N3[C@@H](c3ccc(OCCO)cc3)[C@]13C(=O)Nc1ccc(C#CC4(O)CCCCCC4)cc13)CC2`, 4.84; as for `O=C1O[C@H](c2ccccc2)[C@H](c2ccccc2)N2[C@H]1[C@@H](C(=O)O)[C@]1(C(=O)Nc3ccccc31)[C@H]2c1ccc(O)cc1`, 0.3.
Still for that read-out and setting: the value for `CC(=O)N1Cc2ccccc2C[C@]2(N=C(c3ccc(OCCCO)cc3)O[C@@H]2c2ccccc2)C1=O` was 13.6 (active); that for `Cc1ccc(S[C@]2(C(=O)O)CC(=O)N(Cc3ccccc3Cl)[C@@H]2c2ccc(CO)cc2)cc1` was 0.644.
For `COc1c(C)cc(-c2cc3c(c(-c4ccccc4)n2)[Si](C(C)C)(C(C)C)OC3)cc1C`, the z-score was -0.275.
For `O=C(CCCCCCC(=O)Nc1ccccc1)N/N=C/c1ccccc1`, the z-score was 1.06.
Still for that read-out and setting: as for `CCOC(=O)C[C@H]1[C@H](OC(=O)Cc2ccc3c(c2)OCO3)[C@@H](NC(=O)C2CCCCC2)c2cc(OCCCO)ccc2N1C(=O)c1ccc2ccccc2n1`, the figure is -0.591; as for `O=C(NC1CC1)[C@@H]1c2ccccc2C(=O)N(Cc2ccccc2)[C@H]1c1ccc(CO)cc1`, 0.0225; as for `NC(N)=NCc1cn(CCc2c[nH]c3ccccc23)nn1`, -1.38.
As for `COCCCNC(=O)[C@@]1(Sc2ccc(C)cc2)CC(=O)N(Cc2cc(C(F)(F)F)cc(C(F)(F)F)c2)[C@@H]1c1ccc(CO)cc1`, the z-score is -1.11.
As to `O=C1O[C@@H](c2ccccc2)[C@@H](c2ccccc2)N2[C@@H](c3ccc(O)cc3)[C@]3(C(=O)Nc4ccc(C#CC5=CCCCC5)cc43)[C@@H](C(=O)N3CCN(c4ncccn4)CC3)[C@H]12`, the z-score is 0.566.
